Test results taken from PubChem BioAssay AID1726 (National Center for Advancing Translational Sciences (NCATS), 2009).
Results filed as inconclusive are left out. The source made the active and inactive calls. Calls follow the shape of the dose curve; as a rule, active = well fitted curve in the direction sought with a large enough effect; inconclusive = small, poorly fitted or top-dose-only effect, or effect the other way, or another doubt; inactive = no such curve, though single readings can be large or run the other way.

biological target: Epidermal growth factor receptor (Homo sapiens) (UniProt P00533); experiment: Assay for Inhibitors of the ERK Signaling Pathway using a Homogeneous Screening Assay: EGFR T790M/L858R Kinase Inhibition; settings: series mostly up to 65.8 µM; activity change, negative = inhibition: at the top concentration
Sequence (P00533 whole entry T790M/L858R, looked up): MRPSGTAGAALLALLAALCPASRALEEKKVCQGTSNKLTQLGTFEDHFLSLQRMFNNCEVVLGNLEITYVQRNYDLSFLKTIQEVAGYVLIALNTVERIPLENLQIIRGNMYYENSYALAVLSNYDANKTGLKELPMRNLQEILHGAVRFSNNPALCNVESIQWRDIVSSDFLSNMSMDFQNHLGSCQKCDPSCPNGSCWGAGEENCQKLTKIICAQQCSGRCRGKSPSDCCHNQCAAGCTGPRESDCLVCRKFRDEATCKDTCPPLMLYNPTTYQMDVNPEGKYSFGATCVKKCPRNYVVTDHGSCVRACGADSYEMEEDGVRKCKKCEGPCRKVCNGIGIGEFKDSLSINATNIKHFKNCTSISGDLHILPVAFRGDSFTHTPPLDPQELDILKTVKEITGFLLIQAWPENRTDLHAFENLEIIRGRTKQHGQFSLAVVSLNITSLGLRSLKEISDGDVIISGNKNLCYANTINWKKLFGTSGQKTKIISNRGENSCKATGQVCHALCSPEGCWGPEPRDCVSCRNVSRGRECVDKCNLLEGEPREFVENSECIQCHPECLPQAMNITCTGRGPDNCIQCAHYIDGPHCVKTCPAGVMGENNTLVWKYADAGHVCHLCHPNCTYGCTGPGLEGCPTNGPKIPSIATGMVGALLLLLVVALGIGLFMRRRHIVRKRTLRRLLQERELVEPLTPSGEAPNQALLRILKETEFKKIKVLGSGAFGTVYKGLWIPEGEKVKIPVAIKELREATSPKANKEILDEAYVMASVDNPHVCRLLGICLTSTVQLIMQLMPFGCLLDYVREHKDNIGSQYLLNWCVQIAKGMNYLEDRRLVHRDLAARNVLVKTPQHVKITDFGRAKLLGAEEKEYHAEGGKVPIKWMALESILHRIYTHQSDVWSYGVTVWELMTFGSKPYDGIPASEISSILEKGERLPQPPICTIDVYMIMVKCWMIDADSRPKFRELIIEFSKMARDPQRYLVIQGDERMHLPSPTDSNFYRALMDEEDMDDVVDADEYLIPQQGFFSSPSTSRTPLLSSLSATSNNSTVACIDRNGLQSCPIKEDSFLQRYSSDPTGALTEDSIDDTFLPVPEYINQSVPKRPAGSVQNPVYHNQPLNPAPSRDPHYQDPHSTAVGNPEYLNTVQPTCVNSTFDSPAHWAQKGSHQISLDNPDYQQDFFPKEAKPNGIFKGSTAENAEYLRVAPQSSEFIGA
Excerpt: qHTS Assay for Inhibitors of the ERK Signaling Pathway using a Homogeneous Screening Assay
NIH Chemical Genomics Center [NCGC]
NIH Molecular Libraries Screening Centers Network [MLSCN]
Assay Submitter (PI): Dr. Wei Zheng, NCGC/NIH
The Ras/extracellular-signal-regulated kinase (ERK) mitogen activated protein (MAP) kinase signaling pathway (ERK1/2 cascade) plays is a key role in transmitting signals from the cell surface to the nucleus (Nishida and Gotoh 1993; Chang and Karin, 2001). The cascade is initiated by the small G-protein Ras, which recruits Raf […], where activation occurs. Alternatively, this pathway can be activated by elevating intracellular cAMP.
Activation of the ERK pathway is essential in increased cell division and cell survival. Sustained and constitutive activation of the ERK pathway, however, has been linked to uncontrolled cell proliferation, increased cell survival, and tumor progression. Thus, the ERK has been as an attractive target for cancer chemotherapy in the past few years (Sebolt-Leopold and Herrera, 2004). Given its physiological and pathological importance, assessment of ERK phosphorylation has been broadly performed in both basic research and drug discovery. Most assays for the measurement of ERK phosphorylation use the antibody-based detection methods, such as western blot and ELISA. These assays require multiple reagent additions with cell wash steps and are not suitable for high-throughput screening.
The current cell-based ERK phosphorylation assay was performed using AlphaScreen platform. AlphaScreen is a two bead-based proximity-dependent chemical energy transfer luminescent assay platform. The assay reagents (ERK SureFire(TM) kit) were supplied from TGR BioSciences (Australia). In the presence of specific antibodies, phosphorylated ERK will bring "donor" and "acceptor" beads to a proximity range (<200 nm), and subsequently lead a chemical luminescent reaction upon exciting donor beads with 680 nm laser. To validate pathway hits from the cell-based assay, enzyme assays consisting of EGFR tyrosine kinase, Raf and MEK were used as a means of deciphering the enzymes of target for the prioritized group of compounds derived from the HEK-293 cell based assay. The compounds were tested against significant members of the ERK signaling pathway EGFR and EGFR mutants (EGFR L858R, EGFR T790M, and EGFR L858R T790M). In order to establish the specificity of the prioritized compounds for EGFR and EGFR mutants, the compounds were also assayed against other important ERK signaling pathway enzymes, c-RAF and MEK-1.
NCGC Assay Protocol Summary:
The HTRF kinase assay (components supplied as kit by Cisbio) was chosen for the EGFR and EGFR mutant enzyme assays that applied the time resolved fluorescence resonance energy transfer (TR-FRET) principle. A peptide substrate is labeled with a biotin that can bind to XL665 labeled streptavidin and the anti-phosphoresidue antibody is labeled with Eu+. Upon phosphorylation of the substrate, the antibody binds to phosphorylated substrate that enables TR-FRET detection in homogenous assay format.
An HTRF Kinease TK assay kit (Cisbio, Bedford, MA) was used to develop the EGFR and EGFR mutant assays (Harbert et al., 2008. Harbert C, Marshall J, Soh S, Steger K. Development of a HTRF Kinase Assay for Determination of Syk Activity. Current Chemical Genomics. 1: 20-26. 2008). EGFR and EGFR mutants were obtained from Invitrogen. The assay buffer was composed of 50 mM HEPES (pH 7.0), 5 mM MgCl2, 5mM DTT, 0.1 % NaN3, 0.1 % BSA and 0.1 mM orthovanadate.
The HTRF assays were preformed according to the HTRF Kinease TK kit. Optimization for each enzyme was preformed in 384 well format (data not included). All reagents were dispensed into 1536 well plates.
(1) Enzyme, […] EGFR at 3 nM final
(2) Compound, 22 nl, Library Compounds in 0.128 to 10 mM titration series or control
(3) Reagent, 1.5 ul 10 uM ATP and 0.25 uM substrate final
(4) Incubation for 30 min, Ambient conditions
[…]

Row | SMILES | activity change, negative = inhibition | Potency
1 | CS(=O)(=O)CCNCc1nc(-c2ccc3ncnc(Nc4ccc(OCc5cccc(F)c5)c(Cl)c4)c3c2)cs1 | -1.71% (inactive) | 
2 | Cc1nc2ccccc2nc(=O)c1NNc1ccccc1 |  | 3.16 µM (active)
3 | CCn1c(=O)c2[nH]c(-c3ccccc3)nc2n(CC)c1=O | -10.9% [at 21.9 µM] (inactive) | 
4 | Cc1ccc2nc(=O)c(NNc3ccccc3)cnc2c1 |  | 3.55 µM (active)
5 | O=C(Nc1nc(-c2ccccc2)cs1)c1ccc(N2CCOCC2)c([N+](=O)[O-])c1 | -1.3% (inactive) | 
6 | Fc1ccc(Nc2ncnc3sc4c(c23)CCC4)cc1F | -14.1% (inactive) | 
7 | CNc1cccc2c1C(=O)c1ccccc1C2=O | 21.5% (inactive) | 
8 | Cn1nc(-c2ccccn2)nc2c(=O)n(C)c(=O)nc1-2 | 9.12% [at 21.9 µM] (inactive) | 
9 | Cc1ccc(NNc2c(C)nc3ccccc3nc2=O)cc1 | 9.82% [at 21.9 µM] (inactive) | 
10 | Cn1c(=O)[nH]c2nnc(-c3ccc(Cl)c(Cl)c3)nc2c1=O | 3.61% (inactive) | 
11 | Cn1nc(-c2ccc(Cl)cc2)nc2c(=O)n(C)c(=O)nc1-2 | 13.9% [at 21.9 µM] (inactive) | 
12 | CCN(CC)CCC(=O)Nc1cccc2c1C(=O)c1ccccc1C2=O | -8.96% [at 21.9 µM] (inactive) | 
13 | O=C1c2ccccc2C(=O)c2c(NCCCN(CCO)CCO)cccc21 | 27.1% (inactive) | 
14 | COc1ccc(C(=O)c2ccc(Cl)c([N+](=O)[O-])c2)cc1 | 1.54% (inactive) | 
15 | N#C/C(=C(/N)Sc1ccc(N)cc1)c1ccccc1C(F)(F)F |  | inactive
